UHRF1 binding = human UHRF1 methylated DNA binding inhibitors. 370,000 tested, 0.75% active. AID 687016. UHRF1 binding to methylated oligo, TR-FRET. inhibition, % at 4.4 µM; in the data active = inhibition above about 21%;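 note: UHRF1 SRA domain binding a hemimethylated CpG hairpin DNA probe; 0% = median of test compound wells and 100% = reference inhibitor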
MBD2 DNA inh = inhibitors of human MBD2 binding to methylated oligonucleotide; TR-FRET; Q9UBB5; AID 686964; 370,000 tested, 0.31% active; inhibition, % at 4.4 µM; in the data active = inhibition above about 13%
Target sequence (Q9UBB5 whole entry, looked up): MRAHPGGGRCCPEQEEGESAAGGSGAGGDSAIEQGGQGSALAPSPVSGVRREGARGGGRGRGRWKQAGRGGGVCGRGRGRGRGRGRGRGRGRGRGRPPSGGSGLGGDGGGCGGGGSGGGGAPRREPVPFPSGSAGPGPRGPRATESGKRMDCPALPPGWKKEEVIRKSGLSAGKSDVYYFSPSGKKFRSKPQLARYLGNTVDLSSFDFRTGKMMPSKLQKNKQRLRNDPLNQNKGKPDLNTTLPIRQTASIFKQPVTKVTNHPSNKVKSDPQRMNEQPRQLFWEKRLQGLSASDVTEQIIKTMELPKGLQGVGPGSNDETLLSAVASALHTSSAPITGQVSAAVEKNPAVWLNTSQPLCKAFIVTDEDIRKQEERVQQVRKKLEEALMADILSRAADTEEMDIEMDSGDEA
rCAG RNA binder = r(CAG) repeat RNA binding | AID 651821 | inhibition, % at 3 µM | TO-PRO-1 dye displacement fluorescence | 370,000 tested, 1.3% active;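 active = inhibition above the plate cutoff, the mean of all test compounds on that plate plus 3 SD, cut at about 35% in these data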;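 note: 0% = DMSO alone and 100% = 100 µM mitoxantrone as full dye displacement; higher means more dye released from RNA so lower well fluorescence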
LEDGF integ inh = blocks HIV-1 LEDGF/p75-dependent DNA integration; TR-FRET IN-LEDGF/p75 DNA integration, Eu/Cy5; inhibition, % at 3.7 µM; 370,000 tested, 0.64% active; AID 743269;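 active = inhibition above the screen-wide mean plus 3 SD, cut at about 13% in these data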;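 note: signal is the Cy5 over europium emission ratio at 671 and 618 nm; 0% = plate median of compound wells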
ABHD5-PLIN5 inh = inhibitors of human ABHD5-perilipin-5 interaction | Split G. princeps luciferase complementation, luminescence, 4 h | Q00G26+Q8WTS1 | 360,000 tested, 0.78% active | inhibition, % at 4 µM;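 active = inhibition above the mean inhibition across every tested compound plus 3 SD, cut at about 22% in these data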;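 note: 0% = DMSO only wells and the 100% control is not disclosed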
PRMT1 FP inh = inhibitors of human PRMT1 | Q99873 | recombinant PRMT1, activity-based probe fluorescence polarization | inhibition, % at 2.79 µM | 370,000 tested, 1.3% active | AID 652257;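 active = inhibition above about 21% made by adding two undisclosed values, limit read from the data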
rCAG bind conf = r(CAG) RNA repeat binding, confirmation | shares compounds with rCAG RNA binder | TO-PRO-1 dye displacement fluorescence | inhibition, % at 3 µM | 4,300 tested, 70% active;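 active = inhibition above a per-plate cutoff, the mean inhibition of sample wells plus 3 SD, cut at about 35% in these data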;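 note: loss of TO-PRO-1 fluorescence as compound displaces dye from 1x1 AA loop RNA; 0% = DMSO only wells and 100% = 100 µM mitoxantrone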
dCAG dye counter = DNA CAG dye complex inhibition counter-screen; shares compounds with rCAG RNA binder; d(CAG) DNA oligo TO-PRO-1 dye displacement, fluorescence; inhibition, % at 3 µM; 4,300 tested, 94% active; AID 652068;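 active = inhibition above its plate's cutoff, the mean test-well inhibition plus 3 SD, cut at about 4.8% in these data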;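 note: 0% = DNA dye mix with DMSO and 100% = 100 µM mitoxantrone; hits displace the dye from DNA and so lower well fluorescence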
PRMT1 inh conf = confirmation of human PRMT1 inhibitors; shares compounds with PRMT1 FP inh; recombinant His-PRMT1, activity-based probe fluorescence polarization; inhibition, % at 2.79 µM; 3,300 tested, 42% active; AID 687036;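 active = mean inhibition across replicates above the hit cutoff derived for the earlier primary screen, cut at about 22% in these data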
UHRF1 ctr MBD2 = UHRF1 methyl-oligo binding inhibition as MBD2 counter-screen; shares compounds with MBD2 DNA inh; UHRF1 binding to methylated oligonucleotide, TR-FRET; inhibition, % at 4.4 µM; 1,000 tested, 25% active; AID 720530; in the data active = inhibition above about 21%;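 note: UHRF1 SRA domain binding a labeled hemimethylated CpG hairpin DNA; 0% = vehicle only and 100% = reference inhibitor with vehicle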
MBD2 confirm = MBD2-DBD methyl-DNA binding inhibition, TR-FRET confirmation; shares compounds with MBD2 DNA inh; TR-FRET MBD2-DBD binding to methylated oligonucleotide; inhibition, % at 4.4 µM; 1,000 tested, 26% active
IN multimer act = counter-screen for LEDGF/p75 integration inhibitors: HIV-1 integrase multimerization activators | shares compounds with LEDGF integ inh | TR-FRET HIV-1 integrase multimerization, biochemical | activation, % at 7.7 µM | 2,000 tested, 17% active | AID 1053131; in the data active = activation above about 8.9%
TR-FRET interf = counter-screen for LEDGF/p75 integration inhibitors: TR-FRET optical interference; inhibition, % at 7.7 µM; 2,000 tested, under 10 active; AID 1053135; shares compounds with LEDGF integ inh; TR-FRET optical interference counterscreen, HIV-1 IN multimerization;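 active = inhibition above the mean over all tested compounds plus 3 SD, which no compound reached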;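 note: 0% = integrase with antibodies and DMSO and 100% = antibodies without integrase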
IN-LEDGF confirm = LEDGF/p75-dependent HIV-1 integration inhibition, confirmation | inhibition, % at 3.7 µM | AID 1053136 | TR-FRET LEDGF/p75-dependent HIV-1 integration, biochemical | 2,000 tested, 36% active | shares compounds with LEDGF integ inh
Numbers without * were called inactive; · = no result shown. An excerpt weighted towards active compounds, which were near 4.1% of everything screened. Cut-off read from the data, not from the text of the source, unless noted: active = inhibition above about 14%; inactive = the rest.

SMILES | UHRF1 binding | MBD2 DNA inh | rCAG RNA binder | LEDGF integ inh | ABHD5-PLIN5 inh | PRMT1 FP inh | PRMT1 inh conf | others
C[C@H]1[C@@H](OC(=O)NCc2ccccc2Cl)CC[C@@]23CCCN2C(=O)CCC[C@@H]13 | 2 | 1 | · | -1 | · | 3 | ·
OC[C@H]1O[C@@H](c2nc(-c3ccc4c(c3)CCO4)no2)[C@H](O)[C@@H](O)[C@H]1O | -1 | 2 | 1 | 1 | -5 | -3 | ·
Cc1ccccc1S(=O)(=O)NC(=O)C1(C)CCN1C(=O)CCc1cccs1 (centres undefined) | 3 | 0 | 4 | -2 | 4 | 1 | ·
Cc1cccc2c(N=NC(=O)c3ccc(NS(=O)(=O)c4cccs4)cc3)c(O)[nH]c12 | 0 | 21* | 42* | -2 | 3 | 5 | · | rCAG bind conf=72*;dCAG dye counter=30*;UHRF1 ctr MBD2=4;MBD2 confirm=3
COc1ccc(S(=O)(=O)/N=C2/NC(=O)/C(=C/c3ccco3)S2)cc1 | 76* | 22* | 85* | 39* | 6 | 47* | 6 | rCAG bind conf=42*;dCAG dye counter=11*;UHRF1 ctr MBD2=19;MBD2 confirm=3;IN multimer act=1;TR-FRET interf=-6;IN-LEDGF confirm=12
COc1ccc(OC)c(C2Nc3c(Cl)ccc(C(=O)O)c3C3C=CCC32)c1 (centres undefined) | 1 | 1 | 50* | 9 | 3 | 46* | 28* | rCAG bind conf=26;dCAG dye counter=7.1*
CC(=O)Nc1sc2c(c1-c1nc3ccccc3s1)CCN(C(C)C)CC2 | 3 | 22* | · | 0 | · | 37* | 11 | UHRF1 ctr MBD2=7;MBD2 confirm=26*
O=C(c1cccc(I)c1)N1CCC(Oc2cccnc2)CC1 | 2 | 1 | 1 | 0 | · | -4 | ·
Cc1cc(NC(=O)CSc2sc3c(O)cc(=O)[nH]c3c2C#N)ccc1Br | 4 | 4 | 51* | 2 | 4 | 30* | 5 | rCAG bind conf=59*;dCAG dye counter=32*
CCc1cccc(NC(=O)CCCN2C(=O)NC(C)(C)C2=O)c1 | 7 | 0 | 0 | 2 | -3 | 5 | ·
COc1ccc(CC(=O)N2CCN(C(=O)c3ccc4nc(C)n(C5CCCC5)c4c3)CC2)cc1 | 0 | -3 | -1 | 0 | · | -2 | ·
CCOC(=O)C1=C(O)/C(=C/c2ccc(CNC(=O)C(=O)Nc3ccc(C)cc3)o2)N=C1C | 8 | 0 | 49* | 35* | 2 | 48* | 0 | rCAG bind conf=23;dCAG dye counter=11*;IN multimer act=1;TR-FRET interf=-3;IN-LEDGF confirm=11
O=C(O)Cc1c[nH]c2cccc(O)c12 | 95* | 55* | 46* | 73* | 10 | 32* | · | rCAG bind conf=29;dCAG dye counter=13*;UHRF1 ctr MBD2=40*;MBD2 confirm=16*;IN multimer act=55*;TR-FRET interf=-275;IN-LEDGF confirm=39*
CNc1ccc(Br)cc(C(=O)/C=C/c2cccc(Cl)c2Cl)c1=O | 5 | -1 | 48* | 15* | 20 | 25* | 13 | rCAG bind conf=50*;dCAG dye counter=23*;IN multimer act=0;TR-FRET interf=-1;IN-LEDGF confirm=21*
O=c1cc(-c2ccccc2)oc2cc(O)c(O)c(O)c12 | 12 | 8 | 38* | 30* | -5 | 20 | · | rCAG bind conf=34;dCAG dye counter=14*;IN multimer act=5;TR-FRET interf=-27;IN-LEDGF confirm=26*
CNc1ccc(Br)cc(C(=O)/C=C/c2cccc(OC)c2OC)c1=O | 1 | -6 | 35* | 16* | 21 | 30* | 18 | rCAG bind conf=28;dCAG dye counter=11*;IN multimer act=2;TR-FRET interf=-11;IN-LEDGF confirm=27*
O=C(CSc1nnc(-c2cccnc2)n1-c1ccc(Cl)cc1)c1ccc2ccccc2c1 | -2 | -7 | 7 | 6 | · | -4 | ·
COc1ccccc1-c1cc(C(F)(F)F)nc(S(=O)(=O)CCCC(=O)NC(C)C)n1 | 20 | 13 | -2 | 5 | 5 | -2 | ·
O=C(CNS(=O)(=O)c1ccc(Br)s1)N1CCN(c2ccccn2)CC1 | -1 | 0 | 0 | -1 | · | -1 | ·
O=C(C1CCC1)N1CCc2cc(S(=O)(=O)N3CCN(c4ccccc4F)CC3)ccc21 | 1 | 5 | 6 | -3 | · | 6 | ·
COc1ccc2nc(-c3ccco3)c(-c3ccco3)nc2c1 | 78* | 20* | 59* | 65* | 17 | 63* | · | rCAG bind conf=32;dCAG dye counter=13*;UHRF1 ctr MBD2=25*;MBD2 confirm=10;IN multimer act=5;TR-FRET interf=-28;IN-LEDGF confirm=50*
CC(=O)Nc1ccc(S(=O)(=O)Nc2cccc(-n3cnnn3)c2)cc1 | -1 | -1 | 2 | 1 | 2 | -1 | ·
CCCCN1CCN(C2=NC(=O)N(c3ccc(Br)cc3)C(=O)C2)CC1 | 1 | -4 | 8 | -2 | · | 5 | ·
CCN=c1scc(C)n1/N=C/c1ccc(O)c(O)c1O | 3 | -4 | 38* | 52* | -35 | 60* | · | rCAG bind conf=49*;dCAG dye counter=19*;IN multimer act=20*;TR-FRET interf=-72;IN-LEDGF confirm=36*
CCCC(=O)N(Cc1cc(=O)[nH]c2ccccc12)c1ccc(C)cc1C | 2 | 7 | -7 | 4 | 8 | -6 | ·
Cc1ccc(-c2nc3ccc(Cl)cn3c2Cc2cccc(Cl)c2)cc1 | -1 | 0 | 59* | 6 | -11 | 1 | · | rCAG bind conf=42*;dCAG dye counter=10*
COC(=O)C(C[N+](=O)[O-])C1=C(O)CC(C)(C)CC1=O (centres undefined) | -8 | -3 | 1 | 1 | · | 12 | ·
O=[N+]([O-])c1ccc(Nc2nc(NCCO)nc(N3CCCC3)n2)cc1 | 0 | -4 | 9 | 1 | 4 | 4 | ·
C/C(=N\NC(=O)c1cc(O)ccc1O)c1cccc(NC(=O)c2ccc(Cl)cc2)c1 | 14 | -1 | 37* | 41* | 4 | 18 | · | rCAG bind conf=25;dCAG dye counter=8.3*;IN multimer act=19*;TR-FRET interf=-97;IN-LEDGF confirm=16*
O=C(/C=C/c1ccccc1)Nc1scc(-c2ccccc2)c1C(=O)O | -4 | 3 | 55* | 16* | 6 | 0 | · | rCAG bind conf=33;dCAG dye counter=6.0*;IN multimer act=1;TR-FRET interf=-6;IN-LEDGF confirm=12

Source: PubChem BioAssay (The Scripps Research Institute Molecular Screening Center)
